Reference: PubChem BioAssay (NCATS)
Results filed as inconclusive are left out. Entries that show only a call come without a potency. Activity calls are given as the source filed them. Calls come from the whole dose curve; as a rule, active = well fitted curve in the direction sought with a large enough effect; inconclusive = small, poorly fitted or top-dose-only effect, or another doubt; inactive = no such curve, though single readings can be large; an effect the other way counts as inactive or inconclusive.

Columns and labels:
[1] = target: Cellular tumor antigen p53 (Homo sapiens) (UniProt P04637); assay: Primary qHTS for small molecule compounds that upregulate eGFP-tagged delta133p53alpha (in N-terminal) cells. (AID 2060322); conditions: NCI-H358 eGFP-delta133p53alpha fluorescence, 24 h; activation: active compounds read high; note: nearly all actives have a fitted effect of over 75% in size; note: potency is the fitted concentration of half-maximal effect;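 for activation: cells pre-induced with doxycycline then dosed without doxycycline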
In short: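 NCI-H358 cells pre-induced 24 h with 10 ng/ml doxycycline for eGFP-delta133p53alpha, plated dox-free and exposed 24 h at 37C to titrated compounds. Fixed, Hoechst-stained; gated GFP peak intensity by laser scanning cytometry, normalized to DMSO (0%) and 57.5 uM 5-azacytidine (100%).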

[2] = target: Aldehyde dehydrogenase, mitochondrial (Homo sapiens) (UniProt P05091); assay: qHTS for Inhibitors of the Aldehyde Dehydrogenase Family (ALDH2) Primary screen (AID 2061308); conditions: ALDH2 enzyme inhibition qHTS, 1536-well; series mostly up to 56 µM; note: nearly all actives have a fitted effect of over 55% in size
[3] = target: Retinaldehyde dehydrogenase 3 (Homo sapiens) (UniProt P47895); assay: qHTS for Inhibitors of the Aldehyde Dehydrogenase Family (ALDH1A3) Primary screen (AID 2061315); conditions: ALDH inhibition qHTS; series mostly up to 56 µM

Sequence of Cellular tumor antigen p53 (Homo sapiens) (P04637 whole entry, looked up): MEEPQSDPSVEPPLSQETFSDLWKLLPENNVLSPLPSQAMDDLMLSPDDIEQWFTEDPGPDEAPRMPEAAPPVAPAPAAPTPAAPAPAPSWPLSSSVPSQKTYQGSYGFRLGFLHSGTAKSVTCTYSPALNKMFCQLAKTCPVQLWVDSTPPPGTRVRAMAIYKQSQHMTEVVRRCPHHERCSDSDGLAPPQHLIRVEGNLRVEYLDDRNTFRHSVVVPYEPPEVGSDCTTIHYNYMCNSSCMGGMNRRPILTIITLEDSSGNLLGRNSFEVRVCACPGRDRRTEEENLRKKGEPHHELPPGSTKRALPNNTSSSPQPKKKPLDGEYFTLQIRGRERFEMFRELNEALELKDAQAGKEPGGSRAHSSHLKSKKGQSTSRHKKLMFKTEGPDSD

C[C@@H]1C[C@H]2O[C@@H]2/C=C\C=C\C(=O)Cc2c(Cl)c(O)cc(O)c2C(=O)O1
Potency [1]: 4.53 µM (active)
Potency [2]: inactive
Potency [3]: inactive

CC(C)C(C#N)O[C@@H]1O[C@H](CO[C@@H]2OC[C@](O)(CO)[C@H]2O)[C@@H](O)[C@H](O)[C@H]1O (stereo partly drawn)
activation [1]: 6.87% (inactive)
Potency [2]: inactive
Potency [3]: inactive

COc1cc(C(=O)OC[C@@]2(O)CO[C@@H](O[C@H]3[C@H](Oc4ccc(C(=O)O)cc4OC)O[C@H](CO)[C@@H](O)[C@@H]3O)[C@@H]2O)ccc1O
activation [1]: -13.7% (inactive)
Potency [2]: inactive
Potency [3]: inactive

COC(=O)[C@H]1[C@H]2C[C@@H]3c4[nH]c5cc(OC)ccc5c4CCN3C[C@H]2C[C@@H](OC(=O)/C=C/c2cc(OC)c(OC)c(OC)c2)[C@@H]1OC
Potency [1]: 7.93 µM (active)
Potency [2]: inactive
Potency [3]: inactive

CC1OC(OC2CCC3(C)C(CCC4(C)C3C=CC35OCC6(CCC(C)(C)CC63)CCC45C)C2(C)CO)C(OC2OC(CO)C(O)C(O)C2O)C(O)C1OC1OC(CO)C(O)C(O)C1O (stereo not drawn)
activation [1]: 14.3% (inactive)
Potency [2]: inactive
Potency [3]: inactive

CC(=O)O[C@@H]1[C@H](O)[C@@H](O[C@@H]2O[C@@H](C)[C@H](O[C@@H]3OC[C@@H](O)[C@H](O[C@@H]4OC[C@@H](O)[C@H](O)[C@H]4O)[C@H]3O)[C@@H](O[C@@H]3O[C@H](CO)[C@@H](O)[C@H](O)[C@H]3O)[C@H]2O)[C@H](OC(=O)[C@]23CCC(C)(C)C[C@H]2C2=CCC4[C@@]5(C)CC[C@H](O[C@@H]6O[C@H](C(=O)O)[C@@H](O)[C@H](O[C@@H]7OC[C@@H](O)[C@H](O)[C@H]7O)[C@H]6O[C@@H]6O[C@H](CO)[C@H](O)[C@H](O)[C@H]6O)[C@@](C)(C=O)C5CC[C@@]4(C)[C@]2(C)CC3)O[C@@H]1C (stereo partly drawn)
activation [1]: -9.16% (inactive)
activity change, negative = inhibition [2]: 5.14% [at 11.2 µM] (inactive)
activity change, negative = inhibition [3]: -8.36% [at 11.2 µM] (inactive)
